Results reported in PubChem BioAssay AID624116 (National Center for Advancing Translational Sciences (NCATS), 2012).
Results filed as inconclusive are left out. Where a call stands in place of a potency, no number is given. Calls of active or inactive are those of the source. Calls follow the shape of the dose curve; as a rule, active = well fitted activation curve with a large enough effect; inconclusive = small, poorly fitted or top-dose-only effect; inactive = no such curve, though single readings can be large or run the other way.

Test: qHTS Assay for Rab9 Promoter Activators: Hit Validation Using Renilla Luciferase Read-Out for Rab9
Conditions: Huh7 Rab9 promoter Renilla luciferase reporter, 24 h; series mostly up to 76.9 µM
From the text: Niemann Pick Type C (NPC) is a rare neurodegenerative lipidosis that is characterized by lipid storage in the endosomal/lysosomal system. Treatment modalities for this devastating disease are currently non-existent due to the severe obstacles associated with accessing the central nervous system with proteins or genes. The majority of mutations causing NPC disease are missense mutations that are distributed throughout the length of the NPC1 protein, with the most prevalent being the I1061T allele. Although NPC1 mutant proteins may be functional, they are typically trapped in the ER due to misfolding. […] We have developed and optimized a cell based renilla luciferase reporter assay in 1536 well format for the identification of up-regulators of the mutant Rab9 promoter. This assay presents data on the validation of hits from the primary screen, which used a firefly luciferase read-out. NIH Chemical Genomics Center [NCGC] NIH Molecular Libraries Probe Production centers Network [MLPCN] MLPCN Grant: MH089375 Assay Submitter (PI): Yiannis A. Ioannou
Huh7 cells stably expressing NPC promoter-luciferase will be seeded at 1,500 cells/well in 5 uL in 1,536-well white opaque plates with 23 nL/well of compound in DMSO solution. The assay plates will be incubated at 37 deg C for 24 hours, after which 3 uL/well BriteLite plus luciferase detection reagent mixture (Perkin Elmer) will be added. Luminescence signal will be measured in a ViewLux plate reader (Perkin Elmer) after a 10 minute incubation at the room temperature.
Potency is read from the fitted curve at half-maximal effect.

SMILES | Potency
O=C(CSc1nnc(-c2ccccn2)o1)Nc1ccccc1F | inactive
O=C(CCN1C(=O)c2ccccc2C1=O)Nc1ccc(-c2nc3ccccc3s2)cc1 | inactive
Cc1nc(-c2ccc(S(=O)(=O)Oc3ccc(Cl)cc3Cl)s2)cs1 | inactive
CC1CCCN(C(=S)Nc2ccc(Nc3ccccc3)cc2)C1 (stereo not given) | inactive
CC(=O)c1cccc(NC(=O)N2CCOCC2)c1 | inactive
Brc1ccccc1-c1nnc(CSc2nnc3sc4ccccc4n23)o1 | inactive
CCCCn1c(Nc2ccc(OC)cc2)nc2ccccc21 | inactive
O=C(CSc1nnc(-c2ccccc2)o1)Nc1ccccc1F | inactive
Cc1ccc(NC(=O)Nc2cccc3ccccc23)cc1 | inactive
Cc1cccc(N2CCN(C(=S)c3ccccc3)CC2)c1 | inactive
Cc1cc(C)cc(N(CC(=O)NC2CCCC2)C(=O)CNC(=O)c2ccco2)c1 | inactive
CCCN(CCC)CCCNC(=O)c1cc2cc3ccc(Cl)cc3nc2o1 | inactive
Cc1ccc(NC(=O)c2c(O)c3ccccc3n(C)c2=O)nc1 | inactive
Fc1ccc(-c2nc3nc4ccccc4nc3n2Cc2ccco2)cc1 | inactive
CC(=O)Nc1ccc(-c2csc(Nc3ncccn3)n2)cc1 | inactive
CCC(=O)Nc1cc(-c2cc3ccccc3oc2=O)ccc1OC | inactive
O=C(NC(=S)Nc1ccc(CN2CCCCC2)cc1)c1cc2ccccc2o1 | inactive
Cc1ccc(C(=O)c2cncc(Br)c2)cc1 | inactive
COc1ccc(-c2nnc(SCC(=O)/C(C#N)=C(\C)N)o2)cc1 | inactive
COc1ccc(C(c2nnnn2CCc2ccccc2)N2CCN(C3CCCC3)CC2)cc1 (stereo not given) | 13 µM (active)

SMILES | Potency
O=C(NC1CCCC1)C(c1ccc(F)cc1)N(C(=O)c1csnn1)c1ccccc1 (stereo not given) | inactive
Cc1nc2sc(C(=O)OC(C)C)c(N)c2c(C)c1C | inactive
Cc1ccc(N(O)C(=O)NCCCCNC(=O)N(O)c2ccc(C)cc2)cc1 | inactive
COC(=O)Nc1nc2ccc(Br)cc2s1 | inactive
O=C(CCc1cccc(Cl)c1)NC1CCCN(Cc2ccccc2F)C1 (stereo not given) | inactive
Cc1nc(-c2ccccn2)sc1C(=O)Nc1ccc(F)cc1F | inactive
O=C(NCCc1ccccc1)c1cc2ncc(Br)cn2n1 | inactive
COc1ccc(NC(=O)CN(C)C(=O)c2ccc(=O)[nH]c2)cc1 | inactive
Cc1cccc(NC(=O)CSc2nc3ccccc3o2)c1 | inactive
N#C/C(=C\c1ccc[nH]1)C(=O)Nc1ccccc1Cl | 23.2 µM (active)
COc1ccccc1N(C(=O)c1snc(C(N)=O)c1N)C(C(=O)NC1CCCCC1)c1cccc(OC)c1OC (stereo not given) | 26 µM (active)
COC(=O)CSc1nc2cc3c(cc2cc1C#N)OCO3 | inactive
COc1ccc(-c2noc(N3CCCC(C(=O)Nc4ccccc4F)C3)n2)cc1 (stereo not given) | inactive
O=[N+]([O-])c1cnccc1Nc1ccc(F)cc1 | inactive
Cc1noc(/C=C/N(C)C)c1S(=O)(=O)N1CCCC(C(=O)N2CCCCC2)C1 (stereo not given) | inactive
Nc1ccccc1C(=O)N/N=C1/C2CN3CCN(C2)CC1(Cc1ccccc1)C3 | inactive
CC(=O)Nc1ccc(NC(=O)COc2ncnc3ccccc23)cc1 | inactive
O=C(CSc1ncccn1)Nc1cccc2ccccc12 | inactive
CCCOP(=O)(c1ccc(N(C)C)cc1)C(O)c1cccnc1 (stereo not given) | inactive
CC1CN(C(=O)c2ccncc2)CC(C)O1 (stereo not given) | inactive
